# KinaseGlo FLuc: blocks Kinase-Glo luciferase, a counter-screen artifact; Q27757; Kinase-Glo luciferase, ATP luminescence, 8 min; Potency, µM (doses to about 38.3 µM), for inactives: at the top dose activity change, negative = inhibition, usual class: inhibitors; actives 0.28% (n = 200,000); also: % is scaled to controls: 0 for no effect and ±100 for the full control effect; nearly all actives have a fitted effect of over 60% in size
#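 Luminescence was the read-out, taken after 8-minute incubation at ambient temperature. Luciferase turned over luciferin with 10 uM ATP in imidazole pH 7.2 buffer containing KCl, MgCl2, Tween 20 and BSA.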
# SMN2 splice up: enhancers of SMN2 splice variant expression; Potency, µM (top dose mostly 46.1 µM), for inactives: at the highest dose activity change, positive = activation, actives largely listed as activators; HEK293 SMN2-luciferase splicing reporter, luminescence, 30-36 h; actives 2.8% (n = 210,000); also: % of control where 0% means no effect; nearly all actives have a fitted effect of over 55% in size
#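 qHTS luciferase splicing reporter: luminescence rises when SMN2 exon 7 is included in transfected HEK293 cells. Compound exposure lasted 30-36 h at 37C, with 4.5 mM final sodium butyrate as control, followed by a ONE-Glo read.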
# NPC1 promoter act: NPC1 promoter activation. Huh7 NPC1 promoter luciferase reporter, 24 h. Potency, µM (titrated, usually from 9.22 µM), inactives show top-dose activation, actives largely listed as activators. actives 2.4% (n = 320,000). AID 485313; also: % of control where 0% means no effect; nearly all actives have a fitted effect of over 60% in size
#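 Luciferase expression driven by the NPC1 promoter was measured in stably transfected Huh7 cells after a 24 h compound incubation, using a luciferase reagent and a luminescence read.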
# Rab9 prom act: activates the Rab9 promoter. Potency, µM (titrated, usually from 9.22 µM), without a hit: at the highest dose activation, negative = inhibition, hits mostly activators. Huh7 Rab9 promoter-luciferase reporter, luminescence, 24 h. actives 2.8% (n = 320,000). AID 485297; also: % of control where 0% means no effect; nearly all actives have a fitted effect of over 60% in size
#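 Cells were plated at 1500 per well in reduced-serum medium with 10% FBS and left 2 h. Compound in DMSO was then added for 24 h at 37 °C. Reporter signal was read by luminescence after 10 min with luciferase detection reagent.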
# FLuc modulator: inhibits or activates purified firefly luciferase, miR-21 counter-screen | P08659 | purified FLuc, Km substrates, luminescence inhibition | Potency, µM (highest dose often 57.5 µM), for the others: at the top dose activity change, negative = inhibition, actives largely listed as inhibitors | actives 6.9% (n = 360,000) | AID 588342;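 also: plate controls were vehicle for no effect and reference inhibitor for full effect; nearly all actives have a fitted effect of over 55% in size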
# Target sequence (P08659 whole entry, looked up): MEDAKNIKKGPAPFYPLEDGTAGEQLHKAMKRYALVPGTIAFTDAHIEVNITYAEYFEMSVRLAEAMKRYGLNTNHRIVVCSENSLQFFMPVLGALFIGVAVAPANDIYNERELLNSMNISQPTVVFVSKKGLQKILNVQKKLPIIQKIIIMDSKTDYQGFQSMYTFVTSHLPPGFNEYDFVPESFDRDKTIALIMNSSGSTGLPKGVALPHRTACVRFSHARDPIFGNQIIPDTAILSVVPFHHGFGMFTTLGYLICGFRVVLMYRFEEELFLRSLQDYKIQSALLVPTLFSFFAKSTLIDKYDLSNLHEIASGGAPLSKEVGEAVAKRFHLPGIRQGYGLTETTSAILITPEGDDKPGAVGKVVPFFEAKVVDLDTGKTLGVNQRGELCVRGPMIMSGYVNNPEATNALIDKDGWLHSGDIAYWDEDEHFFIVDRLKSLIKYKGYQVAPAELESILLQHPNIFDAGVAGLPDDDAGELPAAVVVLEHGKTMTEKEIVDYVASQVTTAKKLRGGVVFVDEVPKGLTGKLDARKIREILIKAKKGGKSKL
#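 Purified P. pyralis luciferase (10nM final) with 10uM D-luciferin and 10uM ATP (Km levels) in 50mM Tris acetate pH 7.5, 10mM Mg acetate, 0.01% Tween-20, 0.05% BSA; qHTS 6-point titration, ~60 µM downward; luminescence read.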
# Numbers without * were called inactive; ? = inconclusive; nt = not tested or not shown; [ ] = remark or other dose. Sampled rows, rich in hits. Any-hit rate of the full collection: about 7.3%. Calls follow the shape of the dose curve; as a rule, active = well fitted curve in the direction sought with a large enough effect; inconclusive = small, poorly fitted or top-dose-only effect, or another doubt; inactive = no such curve, though single readings can be large; an effect the other way counts as inactive or inconclusive. Potency is read from the fitted curve at half-maximal effect.
SMILES,KinaseGlo FLuc,SMN2 splice up,NPC1 promoter act,Rab9 prom act,FLuc modulator
Cc1ccc(NC(=O)c2cc(-n3cnnc3)ccc2Cl)cc1,-1%,-2%,2%,0%,?
COc1ccc(S(=O)(=O)NCC(c2ccco2)S(=O)(=O)c2cccs2)cc1F (stereo unspecified),nt,nt,nt,nt,0%
Cn1c(CN2CCOCC2)nc2cc(NC(=O)c3ccc(F)cc3)ccc21,3%,nt,-3%,-3%,4%[2.3 µM]
c1cnc2nc(-c3ccc4c(c3)OCO4)cn2c1,?,nt,?,2.5µM*,9.5µM*
CCc1ccc(NC(=O)Cn2c(=O)n(Cc3nc(-c4ccccc4)no3)c(=O)c3cc4c(cc32)OCO4)cc1,nt,nt,nt,nt,-1%
Cc1ccc(O)c(C2=Nc3ccccc3C2(C)C)c1,-6%,11%,29%,?,12µM*
N#Cc1ccccc1NC(=O)Cn1cnc2onc(-c3cccc(F)c3)c2c1=O,nt,nt,nt,nt,-1%
CSc1ccc(CNC(=O)Cc2ccc(NC(=O)C3=C(C)OCCS3)cc2)cc1,nt,nt,-1%,?,1.3µM*
Cc1cccc(/C=C/c2ccccc2)n1,?,?,13µM*,11µM*,nt
Cc1cccc(OCc2nnc(NC(=O)c3cccs3)s2)c1,-2%,-20%,-2%,-1%,5%
O=C(O)C1CC(c2ccccc2)=Nc2ccccc2S1 (stereo unspecified),nt,nt,?,?,17µM*
COC(=O)c1c(NC(=O)CN2CCOCC2)sc2c1CCC(C)C2 (stereo unspecified),-1%,-5%,8%,23%,12µM*
COc1ccc(OC(=O)c2nc(SCc3ccc(C)cc3)ncc2Cl)cc1,nt,-8%,nt,nt,-3%
Cc1cccc(NC(=O)c2ccco2)c1C,nt,nt,-3%,0%,0%
CC(=O)Nc1cccc(NC(=O)c2ccccc2OCc2ccccc2)c1,nt,nt,-3%,3%,-12%
Cc1nc(OCC(C)C)c2sc3nc4c(cc3c2n1)COC(C)(C)C4,nt,nt,1.8µM*,1.4µM*,9.5µM*
NCC(=O)N[C@H](CO)C(=O)O,-3%[7.66 µM],-4%[9.22 µM],nt,nt,nt
COc1ccc(-c2noc(-c3ccc(NCc4ccco4)c([N+](=O)[O-])c3)n2)cc1OC,nt,nt,nt,nt,0%
COc1ccccc1N/C=C/c1onc(C)c1[N+](=O)[O-],11µM*,1.1µM*,1µM*,0.4µM*,0.3µM*
Cc1cc(O)c(C(=O)Nc2cccc(Cl)c2)c(=O)n1C,nt,nt,2.2µM*,2.5µM*,3.4µM*
Cc1sc2nc3c(SC(C)C(=O)O)cc(C(=O)c4ccccc4O)cn3c(=O)c2c1C (stereo unspecified),2%,13%,-5%,-11%,21µM*
CCOCCCNC(=O)C(c1ccc(Cl)cc1)N(Cc1cccs1)C(=O)c1ccc(NC(C)=O)cc1 (stereo unspecified),nt,-18%,nt,nt,0%
COc1cccc2c1C(=O)c1c(O)c3c(c(O)c1C2=O)C[C@@](O)(C(=O)CO)C[C@H]3O[C@H]1C[C@@H](N)[C@H](O)[C@@H](C)O1.[W],-7%[7.66 µM],-18%[9.22 µM],nt,nt,nt
Cc1nn(-c2ccccc2)c(C)c1-c1cc(C(=O)N/N=C/c2ccc(O)cc2)[nH]n1,nt,nt,-1%,1%,21µM*
COc1ccccc1NC(=O)CSc1nnc(NC(=O)c2ccco2)s1,nt,nt,-1%,8%,15µM*
SMILES,KinaseGlo FLuc,SMN2 splice up,NPC1 promoter act,Rab9 prom act,FLuc modulator
Cc1ccc(NC(=S)N2CCC(c3ccc(C)cc3)C2)cc1 (stereo unspecified),nt,nt,26%,?,15µM*
O=C(Nc1cccc(Cl)c1)N1CCCCCC1,nt,nt,26%,15%,?
N#C/C(=C\c1cccc([N+](=O)[O-])c1)c1ccccn1,-5%,6%,0%,?,-10%
NC(=O)C1CCCN(C(=O)c2ccc(-c3cccc(Cl)c3Cl)o2)C1 (stereo unspecified),nt,nt,?,?,9.5µM*
COc1ccc(OC)c(/C=C2\Oc3cc(OCC(=O)N4CCC[C@H]4C(=O)O)ccc3C2=O)c1,nt,nt,0%,5%,?
Cn1c2ccccc2c(=O)c2ccc(F)cc21,nt,nt,-1%,4%,-6%
O[C@@H](c1cc(C(F)(F)F)nc2c(Cl)cc(Cl)cc12)C1CCCCN1 (stereo partly specified),-3%[7.66 µM],-1%[9.22 µM],nt,nt,nt
COC(=O)C(CCSC)NC(=O)c1c(C)oc2ncn(CC(C)C)c(=O)c12 (stereo unspecified),nt,nt,nt,nt,6%
Cc1noc2ncnc(N3CCN(c4ccccc4F)CC3)c12,nt,nt,nt,nt,5%
Cc1nn(C)cc1CNC(=O)Nc1ccc(Br)cc1Cl,-1%,-3%,1%,0%,-14%
Oc1[nH]c2ccccc2c1N=Nc1nc(Nc2ccccc2)nc(N2CCOCC2)n1,nt,nt,-11%,-9%,?
COc1cccc(CNC(=O)C2=C(C)C(=O)OC23CCN(C(C)=O)CC3)c1OC,nt,nt,nt,nt,3%
Cn1c2ccccc2c2c(C(=O)N3CCN(c4cccc(Cl)c4)CC3)cn(C3CCCCC3)c(=O)c21,nt,-3%,nt,nt,-2%
O=[N+]([O-])c1cccc(/C=C/c2ccccn2)c1,nt,nt,?,?,13µM*
C1=Nc2ccccc2CN1c1ccccc1,-16%,7.9µM*,?,?,15µM*
CCc1cccc(NC(=O)CSc2nc3ccccc3nc2N2CCCCC2)c1,nt,0.5µM*,nt,nt,-1%
COc1cccc(NC(=O)COc2ccc3c(c2)CCC3)c1,1%,-1%,5%,1%,15µM*
Cn1/c(=N/N=C/c2ccc([N+](=O)[O-])cc2)sc2ccccc21,-1%,17%,24%,6%,2.1µM*
COc1ccc(CN2C(=O)CS/C2=N/N=C/c2ccccc2)cc1,nt,nt,16%,23%,17µM*
CCn1c(C)nc2cc(C(=O)N=Nc3c(O)[nH]c4ccccc34)ccc21,-2%,56%,?,?,6µM*
NNC(=O)c1ccc(Cn2cc(Cl)cn2)cc1,-3%,-3%,0%,-3%,0%
CCOC(=O)c1cccc(NC(=O)c2ccc(N(C)C)cc2)c1,-5%,?,0.4µM*,0.28µM*,1.7µM*
Cc1cc(C(=O)Cn2nc(C(=O)O)c3ccccc3c2=O)c(C)n1-c1ccccc1,-5%,-7%,19%,?,0.95µM*
CCn1c(NCc2ccc3c(c2)OCO3)nc2ccccc21,-4%,10%,17%,4%,?
COc1cccc(Cn2c(SCC(=O)N(C)c3ccccc3)nc3ccccc32)c1,nt,nt,nt,nt,-14%
SMILES,KinaseGlo FLuc,SMN2 splice up,NPC1 promoter act,Rab9 prom act,FLuc modulator
Cc1cc(C)n2nc(N)c(N=Nc3ccccc3)c2n1,nt,nt,6%,25%,15µM*
CC1CCCN(Cc2nc3c(c(=O)n(C)c(=O)n3C)n2Cc2ccc(Cl)cc2Cl)C1 (stereo unspecified),nt,0%,nt,nt,0%
O=C(CCCn1c(=O)c2cccn2c2cccnc21)Nc1ccccc1Br,nt,nt,nt,nt,1%
COCC(C)NC(=O)c1cc2c(=O)n3cccc(C)c3nc2s1 (stereo unspecified),nt,-16%,nt,nt,-1%
O=C(CCS(=O)(=O)c1nc(-c2ccc3c(c2)OCO3)cc(C(F)(F)F)n1)Nc1ccc(F)c(Cl)c1,nt,-15%,nt,nt,-10%
CCn1cc(Br)c(C(=O)Nc2ccc(Cl)c(Cl)c2)n1,3%,?,?,3.5µM*,?
COc1ccccc1N1CCN(C(=O)COc2ccc(Cl)cc2Br)CC1,2%,-4%,-5%,4%,-10%

# Source: PubChem BioAssay (National Center for Advancing Translational Sciences (NCATS))
